Laboratory results as given in PubChem BioAssay (Tox21).
Records with an inconclusive call do not appear. The source made the active and inactive calls. Calls come from the whole dose curve; as a rule, active = well fitted inhibition curve with a large enough effect in the signal ratio in the repeat runs, with a control signal flat; inconclusive = weak or mixed curves, or effect the other way; inactive = flat fitted curve, though single readings scatter; the % refers to the signal ratio.

target: D(2) dopamine receptor (Homo sapiens) (UniProt P14416); assay: Dopamine D2 receptor (DRD2) small molecule antagonists, cell-based qHTS assay (AID 1963595); conditions: HEK293-DRD2 cAMP HTRF antagonist mode; series mostly up to 92.4 µM; activity change, negative = inhibition: at the top concentration
Sequence (P14416 whole entry, looked up): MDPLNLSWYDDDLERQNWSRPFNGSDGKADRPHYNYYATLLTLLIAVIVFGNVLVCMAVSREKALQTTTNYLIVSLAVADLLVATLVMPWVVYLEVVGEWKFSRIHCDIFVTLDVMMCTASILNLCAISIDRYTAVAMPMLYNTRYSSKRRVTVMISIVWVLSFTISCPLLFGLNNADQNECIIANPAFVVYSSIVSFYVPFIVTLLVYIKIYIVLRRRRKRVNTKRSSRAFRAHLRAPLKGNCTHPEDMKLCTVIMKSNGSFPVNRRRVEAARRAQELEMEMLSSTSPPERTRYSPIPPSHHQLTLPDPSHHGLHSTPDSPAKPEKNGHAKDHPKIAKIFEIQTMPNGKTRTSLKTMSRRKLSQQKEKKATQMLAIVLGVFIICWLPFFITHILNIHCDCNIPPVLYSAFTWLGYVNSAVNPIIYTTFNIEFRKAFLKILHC
Source text: National Center for Advancing Translational Sciences [NCATS]
Division of Preclinical Innovation [DPI]
U.S. Environmental Protection Agency [EPA]
National Institutes of Environmental Health Sciences [NIEHS]
National Toxicology Program [NTP]
U.S. Food and Drug Administration [FDA]
DRD2 is the D2 subtype of the dopamine receptor, which is coupled to Gi subtype of G protein-coupled receptor. This G protein-coupled receptor inhibits adenylyl cyclase activity. The DRD2-HEK293 cell line stably expressing D2 dopamine receptor can be used for screening agonists and antagonists of interactions between D2 and its ligands. The Hek293-DRD2 cAMP assay is based on HTRF technology. It measures changes of cAMP accumulation in response to Gi coupled GPCR activation or inhibition.
Tox21 Assay Protocol Summary:
DRD2-Hek293 cells were dispensed at 600 cells/3uL/well in 1536-well white plates using a Multidrop Dispenser. After the assay plates were incubated at a 37 C/5% CO2 incubator for 24 h, 1 uL of Ro20-1724 at final concentration of 0.1 mM was transferred to the assay plate by a Flying Reagent Dispenser. Following Ro20-1724 addition, 23 nL of compound dissolved in DMSO, positive controls or DMSO only was added to the assay plates via Wako pintool station. The assay plates were incubated at room temperature for 10 min. Next, 1 uL of mixture of NKH477 (final concentration at 200 nM) and quinpirole (final concentration at 12 nM) was added into the plates. After the assay plates were incubated at room temperature for an additional 30 min, 2.5 ul/well of cAMP-d2 and 2.5 ul/well of anti-cAMP-cryptate were added respectively into the assay plates using a Flying Reagent Dispenser. The plates were incubated at room temperature for 1 h. The fluorescence intensity in the plates was measured at 340 nm excitation and 665 & 620 nm emission by an Envision plate reader.
% is set by controls: 0 for no effect and ±100 for the full control effect; potency is the fitted concentration of half-maximal effect.

Structure (SMILES)	activity change, negative = inhibition	Potency
C[C@]12CC[C@@H](O)C[C@@H]1CC[C@@H]1[C@@H]2CC[C@]2(C)C(=O)CC[C@@H]12	-2.35% (inactive)	
ClC(Cl)C(Cl)Cl	3.82% (inactive)	
CCC1(c2cccc(O)c2)CCCCN(C)C1 (stereo not given)	-0.185% [at 42.5 µM] (inactive)	
CCN(CCO)CCn1c(Cc2ccccc2)nc2c1c(=O)n(C)c(=O)n2C	12.6% [at 42.5 µM] (inactive)	
ClC=C(Cl)Cl	2.26% (inactive)	
Nc1ccccc1-c1ccccc1	12.6% (inactive)	
COc1cccc(C(=O)NN(C(=O)c2cc(C)cc(C)c2)C(C)(C)C)c1C	6.06% (inactive)	
Cc1c(F)c(F)c(COC(=O)C2C(/C=C(\Cl)C(F)(F)F)C2(C)C)c(F)c1F (stereo not given)	-15.7% (inactive)	
CCCCC/C=C\C/C=C\C/C=C\C/C=C\CCCC(=O)NCC(=O)O	6.77% [at 42.5 µM] (inactive)	
CNC(=O)O/N=C(/CSC)C(C)(C)C	5.05% (inactive)	
CC(C)N(C(=O)SC/C(Cl)=C/Cl)C(C)C	0.283% (inactive)	
CN1[C@@H]2CC[C@H]1CC(OC(=O)c1cc(Cl)cc(Cl)c1)C2 (stereo not given in full)	0.208% [at 42.5 µM] (inactive)	
CCCCCCCCCCCCCN1CC(C)OC(C)C1 (stereo not given)	-0.833% (inactive)	
CN1COCN(Cc2cnc(Cl)s2)/C1=N\[N+](=O)[O-]	-5.45% (inactive)	
CC(C)(C)NCC(O)c1cc(Cl)c(N)c(C(F)(F)F)c1 (stereo not given)		8.4 nM (active)
O=CNC(N1CCN(C(NC=O)C(Cl)(Cl)Cl)CC1)C(Cl)(Cl)Cl (stereo not given)	-3.22% (inactive)	
CCCCCCCCCCCCN(C)C	-6.29% (inactive)	
CC(C)NCC(O)c1ccc(N)c(C#N)c1 (stereo not given)		4.7 nM (active)
Oc1ccc2[nH]cc(CCCCN3CC=C(c4ccccc4)CC3)c2c1	-3.64% [at 42.5 µM] (inactive)	
CCOP(=O)(SC(C)CC)N1CCSC1=O (stereo not given)	-1.69% (inactive)	

Structure (SMILES)	activity change, negative = inhibition	Potency
C[C@@H]1CC2=CC(=O)CC[C@@H]2[C@H]2CC[C@@]3(C)[C@@H](CC[C@]3(C)O)[C@@H]21	0.943% [at 42.5 µM] (inactive)	
Cc1ccc2ccccc2c1C		inactive
CCOP(O)OCC	12.3% (inactive)	
ClP(Cl)(Cl)(Cl)Cl	5.93% (inactive)	
[Cl][Sn]([c]1ccccc1)([c]1ccccc1)[c]1ccccc1		7300 nM (active)
N=C(N)[Se]	-5.58% (inactive)	
CC[N+]1(CCOC(=O)C(O)(c2ccccc2)c2ccccc2)CCCCC1	1.46% [at 42.5 µM] (inactive)	
CCCCCCCCCCCCN=C(N)N	-0.313% [at 3.28 µM] (inactive)	
O=C1OC(CCN2CCCCC2)OC1(c1ccccc1)c1ccccc1 (stereo not given)	-4.28% [at 42.5 µM] (inactive)	
CC(C1CC1)C(O)(Cn1cncn1)c1ccc(Cl)cc1 (stereo not given)	3.67% (inactive)	
CCN(C(C)=O)c1cccc(-c2ccnc3c(C#N)cnn23)c1	0.218% [at 42.5 µM] (inactive)	
C[C@]12Cc3cn[nH]c3C[C@@H]1CC[C@@H]1[C@@H]2CC[C@@]2(C)[C@H]1CC[C@]2(C)O	1.76% [at 42.5 µM] (inactive)	
CCCN(CCC)C(=O)Cc1c(-c2ccc(Cl)cc2)nc2ccc(Cl)cn12	0.144% [at 42.5 µM] (inactive)	
CCC(C)(C)c1cc(-n2nc3ccccc3n2)c(O)c(C(C)(C)CC)c1	-0.634% (inactive)	
CC(C)C(Br)C(=O)NC(N)=O (stereo not given)	0.43% [at 42.5 µM] (inactive)	
C[As+](C)(C)CC(=O)[O-]	-1.15% (inactive)	
ClC(Br)Br	1.46% (inactive)	
Clc1ccc(-c2ccccc2)cc1	-8.61% (inactive)	
Clc1cccc2ccccc12	4.48% (inactive)	
CO/N=C(/C1=NOCCO1)c1ccccc1Oc1ncnc(Oc2ccccc2Cl)c1F	-14.4% (inactive)	
